Rows were chosen to be rich in hits. Some 3.6% of all compounds tested hit in one or more screens of this group.
Autofluor counter = compound fluorescence in toxin protease inhibitor counterscreen | compound autofluorescence counterscreen, microsphere flow cytometry; stronger effect = higher value | hit rate 3.1% among 360,000 | fluorescence intensity (test concentration not listed); in the data active means fluorescence intensity above about 16000; inconclusive means no clear call, values can overlap the other calls
BJeLR lethal = BJeLR cell viability loss | BJeLR (HRASV12) viability, CellTiter-Glo ATP luminescence, 48 h | inhibition, % (concentration not given with the values) | hit rate 0.17% among 300,000 | AID 1554; in the data active means inhibition above about 50%; inconclusive means no clear call, values can overlap the other calls
Anthrax LF prot = blocks Bacillus anthracis lethal factor protease; multiplex microsphere protease cleavage assay, LF; inhibition, % at 10 µM; hit rate 0.12% among 360,000; AID 588501
BoNT-F LC inh = BoNT F light chain protease inhibition | inhibition, % at 10 µM | Multiplex microsphere protease cleavage assay, flow cytometry | AID 588497 | hit rate 0.22% among 360,000; in the data active means inhibition above about 35%, passing the limit was not always enough; inconclusive means no clear call, values can overlap the other calls
3CLpro inhibitor = SARS-CoV 3CLpro protease inhibition. P0C6X7. recombinant SARS-CoV 3CLpro, quenched FRET peptide cleavage. inhibition, % at 6 µM. hit rate 0.14% among 290,000; in the data active means inhibition above about 12%
BoNT-A LC inh2 = blocks Botulinum neurotoxin A light chain protease; multiplex microsphere protease substrate cleavage, flow cytometry; inhibition, % at 10 µM; hit rate 0.17% among 360,000
Of the large screens only hits and unclear results are named; the others gave an inactive call. Unless noted, no stated cut-off is given here; in the data, active means inhibition above about 30%; inconclusive means no clear call, values can overlap the other calls; inactive means below that.

COc1cccc(NC(=O)CSc2nc3ccccc3c(=O)n2CCCC(=O)N2CCCC2)c1	Autofluor counter 23337, BoNT-A LC inh2 inconclusive
Cn1cnc([N+](=O)[O-])c1Sc1nc(N)nc2c1ncn2C1OC(CO)C(O)C1O (stereo unspecified)	none (no result: BJeLR lethal, 3CLpro inhibitor)
NC(N)=NS(=O)(=O)c1ccc(NC(=S)NC(=O)c2sc3ccccc3c2Cl)cc1	none
CN(C)c1ncc(S(=O)(=O)c2ccc(Cl)cc2)c(-c2ccc(Cl)cc2Cl)n1	none
CCN1C(=O)CC(N2CCN(c3ccc(C(=O)c4ccncc4)cc3)CC2)C1=O (stereo unspecified)	Autofluor counter 20385, BoNT-A LC inh2 inconclusive
O=C(C1Cc2ccccc2CN1S(=O)(=O)c1cccs1)N1CCCCC1 (stereo unspecified)	Autofluor counter 25075
Cc1nc2ccccc2n1CC(=O)NCc1ccccc1	Autofluor counter 22747
CCCCn1c(CCn2nc(C)c(Br)c2C)n[nH]c1=S	Autofluor counter 23887
Cc1ccc(C(=O)CCC2CCCC2=O)cc1 (stereo unspecified)	none
Cc1csc(SCC(=O)N(C)C2CCS(=O)(=O)C2)n1 (stereo unspecified)	none (no result: BJeLR lethal, 3CLpro inhibitor)
C=CCn1c(SCC(=O)C(C)(C)C)nnc1-c1ccccn1	Autofluor counter 20695
CCCOc1ccc(C(=O)CCNc2ccc(C)c(Cl)c2)cc1	none
COc1ccc(NC(=O)c2oc3ccccc3c2NC(=O)c2ccco2)c(OC)c1	Autofluor counter 23875
CCOC(=O)c1c(NC(C)=O)sc2c(OCCN(CC)CC)c(Br)ccc12	none
Nc1nc(Br)c2c(F)cccc2c1-c1ccc(F)cc1	Autofluor counter 22286
Cc1cc(Nc2ccc3c(c2)OCCO3)n2ncnc2n1	Autofluor counter 22455
Cc1ccc(NC(=O)c2oc3ccccc3c2NC(=O)c2ccc3c(c2)OCO3)cc1	Autofluor counter 20506
Fc1ccc(-c2nnc(Cc3nnc(-c4ccc(F)cc4)o3)o2)cc1	Autofluor counter 22771 (no result: BJeLR lethal)
O=C(c1ccccc1)c1ncc(C(F)(F)F)cc1Cl	Autofluor counter 20699
O=C(NCCc1ccccc1)C(c1ccccc1)N(C(=O)c1csnn1)C1CC1 (stereo unspecified)	none
Cc1cnc(C(=O)OC(C)C(=O)NCc2ccccc2)cn1 (stereo unspecified)	none (no result: 3CLpro inhibitor)
Cc1ccc(-c2nc3cc(Cl)ccc3o2)cc1	none (no result: Autofluor counter, Anthrax LF prot, BoNT-F LC inh, BoNT-A LC inh2)
COc1ccc(N2CC(C(=O)N3CCC(c4nc5ccccc5[nH]4)CC3)CC2=O)cc1 (stereo unspecified)	none (no result: 3CLpro inhibitor)
COc1ccc(C2CC(c3cccs3)=NN2C(=O)c2ccccc2)cc1OC (stereo unspecified)	none
CCn1c(Cc2ccccc2)nnc1SCC(=O)Nc1cc(C)on1	Autofluor counter 21460
COC(=O)[C@]12CCCCC=C1N(CCC1=CCCCC1)C(=O)[C@H](CC(=O)N1CCCC1)C2	none (no result: BJeLR lethal, 3CLpro inhibitor)
Cc1cc(C)nc(NN2C(=O)/C(=C/c3ccc(O)cc3)SC2=S)n1	none
Cc1nonc1OCCn1c([N+](=O)[O-])cnc1C	none
Cc1c(Cl)cccc1NC(=O)CCC(=O)N/N=C/c1ccc[nH]1	none
CCOc1ccc(NC(=O)CCn2ccnc2)cc1	none
COc1cc(/C=C2\C(=N)N3N=C(C)SC3=NC2=O)cc(OC)c1OCCOc1ccccc1C	BoNT-F LC inh 55
COc1ccc(Cc2nc(-c3ccc(-n4cccc4)cc3)no2)cc1	none

Screens (PubChem)
